Bioassay records (PubChem BioAssay)
SDO1 yeast rescue – growth rescue of sdo1-depleted yeast, primary screen, S. cerevisiae, bone marrow failure model | AID 817, 2007 | z-score at 10 µM | 0.21% of 140,000 active | S. cerevisiae sdo1-depleted JHY4D growth rescue, OD600 30 h; active compounds read high; pdr5 snq2 efflux-pump mutant strain;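 active means z-score above 3 at both the 24 hr and the 30 hr optical density reads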;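 further: z-score against mean and SD of all compound wells on the same plate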
Measles CPE – compounds protecting cells from measles virus cytopathic effect, primary screen, measles RdRp inhibitor project, single point, MLSMR library, absorbance. Measles virus-infected cells, CPE protection. protection (pct of control), % at 4 µM. 1.5% of 140,000 active; in the data active means protection mostly above about 24%, no sharp cut-off; inactive means mostly below about 26%
sEH activator – soluble epoxide hydrolase activators, primary screen, biochemical, human sEH | purified human sEH enzymatic activity, activator screen | 0.04% of 91,000 active | Bifunctional epoxide hydrolase 2 (Homo sapiens), P34913 | activation, % at 2 µM | AID 717, 2007; in the data active means activation above about 37%
Target sequence (P34913 whole entry, looked up): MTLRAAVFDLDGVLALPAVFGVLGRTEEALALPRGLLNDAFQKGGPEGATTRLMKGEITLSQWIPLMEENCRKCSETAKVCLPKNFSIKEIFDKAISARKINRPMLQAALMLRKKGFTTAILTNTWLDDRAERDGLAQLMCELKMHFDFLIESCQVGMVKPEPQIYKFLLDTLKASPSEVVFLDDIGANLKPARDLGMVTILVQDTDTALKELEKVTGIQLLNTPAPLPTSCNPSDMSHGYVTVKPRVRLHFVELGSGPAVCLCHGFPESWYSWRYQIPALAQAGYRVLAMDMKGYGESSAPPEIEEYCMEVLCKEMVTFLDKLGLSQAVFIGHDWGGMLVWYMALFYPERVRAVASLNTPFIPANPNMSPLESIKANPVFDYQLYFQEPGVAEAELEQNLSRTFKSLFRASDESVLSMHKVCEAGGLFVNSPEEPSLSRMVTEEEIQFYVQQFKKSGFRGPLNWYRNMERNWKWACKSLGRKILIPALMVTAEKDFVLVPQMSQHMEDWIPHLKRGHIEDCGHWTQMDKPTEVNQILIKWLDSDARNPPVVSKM
MRP reversal – reversal of MRP1-mediated doxorubicin resistance, primary screen, H69AR cells, doxorubicin co-treatment; H69AR cells + 2 uM doxorubicin, CellTiter-Glo, 72 h; differential viability (reversal), % at 10 µM; 0.04% of 85,000 active;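 active means viability drop by adding the cancer drug above about 55%, with treated viability meeting a 40% cutoff, limit read from the data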;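 further: viability without doxorubicin minus viability with 2 µM doxorubicin for each compound; larger differential means the compound sensitizes cells more to doxorubicin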
sEH inh – soluble epoxide hydrolase inhibitors, primary screen, biochemical, human sEH; Bifunctional epoxide hydrolase 2 (Homo sapiens), P34913; recombinant human sEH enzymatic activity assay; inhibition, % at 2 µM; 0.34% of 91,000 active; in the data active means inhibition above about 80%
MRP1 act – H69AR viability gain despite doxorubicin, primary screen, MRP-1 activator project, H69AR cells, CellTiter-Glo; 0.61% of 140,000 active; AID 799, 2007; viability increase, % at 10 µM; viability rescue;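 active means viability gain under doxorubicin at or above a set limit, the compound median plus 3 SD, cut at about 4.7% in these data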;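 further: MRP-1 overexpressing cells given doxorubicin 25 µM after compound pretreatment; 18-22 h compound pretreatment then 72 h with doxorubicin before readout; 0% = doxorubicin-only wells and 100% = vehicle-treated cells without doxorubicin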
An asterisk follows results filed as active; . = not tested or not shown. Shown are actives, neighbours in structure and some others; about 2.5% of the full set was active somewhere.

SMILES	SDO1 yeast rescue	Measles CPE	sEH activator	MRP reversal	sEH inh	MRP1 act
CC(C)C(C(=O)Nc1sc2c(c1C#N)CCCCC2)N1C(=O)c2ccccc2C1=O (stereo not given)	-0.25	56*	4	.	-6	-4
COc1ccc(NC(=O)C(c2cc3c(cc2[N+](=O)[O-])OCO3)N2CCN(C=O)CC2)cc1 (stereo not given)	-0.32	23*	.	.	.	-2
Cc1cccn2c(=O)c3cc(C(=O)N4CCN(c5ccccc5)CC4)n(C)c3nc12	.	.	.	-3	.	.
Cc1ccc(/C(O)=C2\C(=O)C(=O)N(CCCN(C)C)C2c2ccccn2)cc1 (stereo not given)	.	.	-7	-2	6	.
O=C(Nc1ccc(Cl)cc1)N1CCC(c2nc(-c3cccs3)no2)CC1	-2.2	10	.	-1	.	0
Cn1c(=O)n(CCc2ccccc2)c(=O)c2c1nc1n2CCN1c1ccccc1	.	.	.	-7	.	.
COc1cccc(-c2csc(NC(=O)Oc3ccccc3)n2)c1	-0.78	5	2	.	0	7.5*
CCC(C)NC(=O)CN(C)S(=O)(=O)c1ccc2c(c1)c(=O)n(C)c(=O)n2C (stereo not given)	0.19	3	20	-2	-22	-1
COc1ccc2c(c1)C(c1ccccc1)=NNC(c1ccco1)=N2	-0.37	49*	6	.	-3	0
S=c1[nH]nc(-c2ccccc2)n1/N=C/c1ccc(-c2ccccc2Cl)o1	-1.5	70*	.	.	.	-2
O=C(O)C[CH2][Ge](=[O])[O][Ge](=[O])[CH2]CC(=O)O	.	.	.	-17	.	.
CCCc1c(O)nc(SCCN(CC)CC)n(C(=O)c2ccccc2)c1=O	0.59	8	-2	-7	2	-1
CC(=O)Nc1ccc(NCN2C(=O)[C@@H]3[C@H]4CC[C@H](C4)[C@@H]3C2=O)cc1	1.9	16	.	.	.	-1
COc1ccc2c(c1)C(=NN)c1cc(OC)ccc1-2	0.61	32	19	-17	-20	-1
NNC(=O)c1cnn(Cc2ccccc2)c1N	1.1	7	-86	9	87*	-1
COc1ccc(Nc2nnc(Cc3ccc(Cl)cc3)c(=O)[nH]2)c(OC)c1	1.6	11	.	2	.	7.0*
O=C(CSc1ncn[nH]1)Nc1ccc(Br)cc1F	0.02	19	3	-10	-2	7.0*
O=C(COc1ccc(-n2cnnn2)cc1)NC1CCCCC1	0.21	3	.	15	.	-2
CCC(Sc1nccn1C)C(=O)Nc1cccc2ccccc12 (stereo not given)	0.97	7	.	-7	.	0
COc1ccc(C(CC(=O)Nc2cc([N+](=O)[O-])ccc2OC)c2ccccc2)cc1 (stereo not given)	0.13	11	.	.	.	-1
CC(=O)c1c(C)[nH]c(C(=O)Nc2nc(-c3ccc(Cl)cc3)cs2)c1C	0.28	6	.	.	.	4.8*
O=C(N/N=C\C=C\c1ccc2c(c1)OCO2)C1COc2cc3ccccc3cc2O1 (stereo not given)	-1.2	37*	-22	.	24	0
Cc1ccccc1-n1c(-c2ccc(Cl)cc2)cnc1SCC(=O)NC1CCS(=O)(=O)C1 (stereo not given)	-1.2	5	.	.	.	-3
Cc1cc2ccc(C)c(C)c2nc1SCC(=O)c1cccs1	-1.3	32*	-7	.	9	-2
CCOC(=O)c1sc(NC(=O)Nc2ccc(Cl)cc2)cc1C	-2	5	-92	.	92*	-4
SMILES	SDO1 yeast rescue	Measles CPE	sEH activator	MRP reversal	sEH inh	MRP1 act
Cc1cccc(NC(=O)CSc2nc3[nH]ncc3c(=O)[nH]2)c1C	0.24	21	.	.	.	-2
Cc1ccccc1NC(=O)Cc1nc(CCl)cs1	0.12	42*	.	.	.	-5
COC(=O)/C(=N/Nc1ccccc1C)N1CCCc2ccccc21	-0.28	8	.	.	.	-3
Cc1cc(NC(=O)CSc2nc3ccccc3[nH]2)no1	-0.01	2	-10	6	14	-3
O=C(Nc1ccc(Cl)cc1)N1CCC(c2nc(-c3ccccc3Cl)no2)CC1	-1.5	6	-88	-18	88*	0
COc1ccc(/C=N/Nc2cc(N(C)C)nc(N(C)C)n2)cc1	-0.41	4	.	.	.	0
COc1ccc(OC)c(NC(=O)COC(=O)CSc2ccc(Cl)cc2)c1	0.92	18*	.	.	.	0
CNC(=O)COC(=O)c1cc(=O)[nH]c2ccccc12	-0.01	2	.	4	.	-1
O=C(/C=C/c1cccs1)Nc1cccc(NC(=O)/C=C/c2cccs2)n1	-1.3	90*	.	.	.	1
Cc1ccc(S(=O)(=O)c2cc3ccccc3oc2=Nc2ccc3c(c2)OCO3)cc1	-0.78	25*	9	.	-7	-3
Cc1ccc(-n2c3c(cc(C(=O)O)c2=O)C(=O)CC(C)(C)C3)cc1	0.56	55*	-4	11	4	-1
Cc1ccc(Cl)cc1N1CCN(C(=O)COc2ccc(S(=O)(=O)NC(C)C)cc2)CC1	-0.93	56*	.	-19	.	-2
CCOc1ccccc1OCCCOc1ccc(C)cc1Cl	0.45	8	7	.	-5	0
COC(=O)c1cn(NC(=O)c2ccc(F)cc2)c(=O)c2ccccc12	-0.26	44*	-12	11	14	-2
Fc1cccc(Cl)c1CNCc1ccccc1Cl	1.4	13	9	.	-6	1
CCOC(=O)CN(c1ccccn1)S(=O)(=O)c1ccccc1	0.66	35*	6	0	-7	1
CN1CCN(c2ccc(S(=O)(=O)N3CCCCC3)cc2NC(=O)c2ccc3ccccc3c2)CC1	-0.72	13	.	.	.	-5
FC(F)(F)c1cc(-c2ccc3c(c2)OCO3)nc(NCc2ccco2)n1	-1.2	66*	-19	8	19	-1
CC(C)N(c1ccccc1)c1ccc(NC(=O)COC(=O)CCN2C(=O)c3cccc([N+](=O)[O-])c3C2=O)cc1	-0.17	6	.	.	.	-1
CO/N=C(/CNC(=O)c1ccc(F)cc1)c1ccc(Cl)cc1	-0.43	0	-1	.	3	-2
O=C(Cc1ccccc1)NCC(=O)OCC(=O)c1ccc(Cl)c([N+](=O)[O-])c1	0.64	7	.	.	.	-2
O=C(Cn1cnc2ccc(Br)cc2c1=O)c1cccs1	-0.57	12	-1	.	0	-4
O=C(C1CCCN(c2ncccn2)C1)N1CCc2ccccc21 (stereo not given)	0.27	14	-1	7	1	-3
Cc1nc2ccccc2c(=O)n1/N=C/c1ccc(O)cc1	-0.64	7	8	8	-9	-3
CC(=O)Nc1ccc(N=Nc2ccc(O)cc2)cc1	1.2	17	.	.	.	-5
Nc1ncnc2c1C1(CCCCC1)Cc1ccccc1-2	-0.93	18	.	.	.	-2
